Shown is part of a subset that was picked to be rich in hits.
a7 integrin act: activators of alpha7 integrin expression for muscular dystrophy; Potency, µM (series often up to 38.3 µM), usual class: activators; 350,000 compounds, 0.064% hits; alpha7betagal myoblasts, beta-gal FDG fluorescence, 48 h; AID 624291; note: nearly all actives have a fitted effect of over 60% in size
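alpha7betagal+/- myoblasts (passage 13, 250/well) treated 48 h at 37C with compounds at 1:260 dilution of DMSO stock. Lysed, then beta-galactosidase activity read as FDG fluorescence (ex 480/em 540) after 30 min, with pre-read for autofluorescence.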
Apoferritin bind: binds horse apoferritin like a general anesthetic | P02791 | apoferritin/1-aminoanthracene competitive binding, fluorescence | Potency, µM (top dose mostly 77.5 µM), most hits filed as inhibitors | 350,000 compounds, 0.074% hits; note: nearly all actives have a fitted effect of over 20% in size
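Steps: apoferritin (10 uM) was premixed with half-saturated 1-AMA in PBS, compounds were pin-transferred, plates stood 10 min at room temperature, fluorescence was read at 380/535 nm, and curves were fitted with a Hill equation.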
ClpP mod: qHTS Assay for Activators of ClpP; Potency, µM (titrated, usually from 57.5 µM); AID 651965, 2013; 340,000 compounds, 1.9% hits; purified B. subtilis ClpP, FRET peptide cleavage, 20 min; ATP-dependent Clp protease proteolytic subunit (Bacillus subtilis (strain 168)), P80244; active = well fitted falling curve with a large enough effect; inconclusive = small, poorly fitted or top-dose-only effect; inactive = no such curve, though single readings can be large or run the other way; note: the source files actives as falling curves though it sought activators and does not explain the sign; nearly all actives have a fitted effect of over 65% in size
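FRET quenching reversal measured ClpP activation: 10 microg/mL B. subtilis ClpP at pH 8 with the FRET-FV decapeptide, read at 430 nm after 320 nm excitation. The 20-min minus 0-min signal was scaled between DMSO/no-enzyme wells and ADEP (5.8 microM final).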
Glioma ERSR ind: induces the endoplasmic reticulum stress response in human glioma cells; U87-MG GRP78 promoter luciferase reporter, 16 h; Potency, µM, usual class: activators; 420,000 compounds, 0.02% hits; AID 602332; note: series mostly up to about 76 µM; nearly all actives have a fitted effect of over 35% in size
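Stably transfected U87-MG human glioma cells carrying a GRP78-based luminescent sensor were seeded at 1000 cells/well, pin-dosed with compounds and incubated 16 h. Luciferase reagent was then added, and end-point luminescence was read after 10 min at room temperature.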
CBFb-RUNX1 inh: blocks binding between human CBF-beta and RUNX1; Q01196+Q13951; AlphaScreen CBFb-His/RUNX1-biotin binding, biochemical; Potency, µM (doses to about 59.8 µM), most hits filed as inhibitors; 230,000 tested, under 10 active; AID 1477
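Read-out: AlphaScreen. Format: His-CBF-beta with biotinylated RUNX1 (30 nM each) preincubated 20 min, compound 15 min, Ni-chelate plus streptavidin beads 90 min; room temperature throughout.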
N370S GC: inhibitors or activators of N370S glucocerebrosidase for Gaucher disease; Potency, µM (titrated, usually from 59.4 µM), most hits filed as inhibitors; N370S GC spleen homogenate, 4MU-glucoside fluorescence; 330,000 compounds, 0.092% hits; AID 2101; P04062
A number is an active result; – = inactive; ? = inconclusive; · = no result given. Unless noted, calls come from the whole dose curve; as a rule, active = well fitted curve in the direction sought with a large enough effect; inconclusive = small, poorly fitted or top-dose-only effect, or another doubt; inactive = no such curve, though single readings can be large; an effect the other way counts as inactive or inconclusive.

SMILES	a7 integrin act	Apoferritin bind	ClpP mod	Glioma ERSR ind	CBFb-RUNX1 inh	N370S GC
CCCCCCCCCC[n+]1cccc(Br)c1	·	·	–	–	·	·
COc1cc(CNc2nc(C)c(-c3ccn(C4Cc5ccccc5C4)n3)s2)cc2c1OCO2	·	·	·	–	·	·
O=C1c2ccccc2NC2CCCCCN12 (stereo not drawn)	–	–	13µM	–	–	–
CCn1nnc(NC(=O)c2cccc(-c3cc4ccccc4oc3=O)c2)n1	–	–	14µM	–	–	–
CCOC(=O)C1(Cc2cccc(OC)c2)CCN(Cc2cccn2-c2nccs2)CC1	–	–	·	–	–	–
Cc1nc2c(-c3ccccc3)c[nH]n2c(=O)c1Cc1ccccc1	–	–	·	–	–	–
CCC1(C)Cc2c(sc3nc(NC)n(C)c(=O)c23)CO1 (stereo not drawn)	–	–	14µM	–	–	–
CCOC(=O)NC(=O)COC(=O)c1ccc(Sc2ncn[nH]2)c([N+](=O)[O-])c1	?	–	16µM	–	–	–
S=C(Nc1ccc(Cl)cc1)N1CCN(Cc2ccccc2)CC1	–	–	–	–	–	–
Cc1c(C(=O)NCc2cccc(F)c2)sc2ncnc(NCC3CCCO3)c12 (stereo not drawn)	·	·	·	–	·	·
CCOc1ccc(CN2CCNC(=O)C2CC(=O)NCc2csc(C)n2)cc1 (stereo not drawn)	–	–	28.2µM	–	·	–
COc1ccc2c(c1OC)C(=O)OC2Nc1nc(-c2ccc(-c3ccccc3)cc2)cs1 (stereo not drawn)	–	–	15.8µM	–	–	–
NC1=Nc2cccc3cccc1c23	7.9µM	–	–	–	–	–
CCOC(=O)N1CCN(C(=O)c2ccc3nc4ccc(Cl)cc4c(=O)n3c2)CC1	–	–	14.1µM	–	–	–
CCOc1ccc2oc(C(=O)O)c(C)c2c1	–	–	·	–	–	–
CCOC(=O)c1cc2c(ccn2C)n1CC(=O)Nc1ccc(F)cc1	–	–	–	–	–	–
CCC(O)CNC(=O)c1cnn(-c2nccc(-c3cc(C)sc3C)n2)c1C1CC1 (stereo not drawn)	·	·	·	–	·	·
CCOC(=O)c1cc(-c2ccc(OC)cc2F)nc2c1c(C)nn2CCC#N	–	–	25µM	–	–	–
CN(C)S(=O)(=O)Nc1ccccc1C(N)=O	–	–	22µM	–	–	–
Cn1c(=O)c(-c2ccccc2)nc2ccccc21	–	–	25µM	–	–	–
O=S(=O)(O)OCC1OC(OC2(COS(=O)(=O)O)OC(COS(=O)(=O)O)C(OS(=O)(=O)O)C2OS(=O)(=O)O)C(OS(=O)(=O)O)C(OS(=O)(=O)O)C1OS(=O)(=O)O (stereo not drawn)	·	·	·	–	·	·
CCOC(=O)CSc1cccc2cccnc12	–	–	15.8µM	–	?	–
Cc1ccc2nc(Cl)cc(=O)n2c1	–	·	28µM	–	·	·
CSc1ccc(CNCCCSc2ncccn2)cc1	–	–	8.91µM	–	·	–
Cc1ccccc1C1(CC(=O)N2CC3(C)CC2CC(C)(C)C3)CC(=O)N(Cc2cccnc2)C1=O (stereo not drawn)	·	·	·	–	·	·
SMILES	a7 integrin act	Apoferritin bind	ClpP mod	Glioma ERSR ind	CBFb-RUNX1 inh	N370S GC
Cc1cc(=O)oc2ccc(OCC(=O)NCc3ccco3)cc12	–	–	?	–	–	–
O=C(NC[C@@H]1CCCN2CCCC[C@H]12)c1cnn(-c2nccc(-c3cc4ccccc4o3)n2)c1C1CC1	·	·	·	–	·	·
Cc1cc(C)nc(-c2cccc3c2OC(CNC(=O)c2ccc(Cn4nc(C)cc4C)cc2)C3)n1 (stereo not drawn)	·	·	·	–	·	·
Cn1c(C(=O)NCc2ccccc2F)cc2oc3ccccc3c21	·	–	–	·	·	·
CCc1c(C)[nH]c2nc3ccccc3n2c1=O	–	–	28.2µM	–	–	–
COC(=O)[C@@H]1CCCN1Cc1ccc2c(c1)CN(Cc1ccc3c(c1)CCCN3C)CCO2	·	·	·	–	·	·
Cc1cnc(SCc2ccccn2)nc1C1CCCN(C(=O)c2cccc(-c3cccc(F)c3)c2)C1 (stereo not drawn)	·	·	·	–	·	·
CCN1CCC[C@@H]1CNC(=O)c1cc(S(=O)(=O)CC)ccc1OC	·	·	·	–	·	·
O=C(NC1CCCCCC1)c1ccc2nc3cc(Cl)ccc3c(=O)n2c1	–	–	25µM	–	–	–
Cc1cccc(NC(=O)c2ccc(NCC3CCCO3)c([N+](=O)[O-])c2)c1 (stereo not drawn)	–	–	–	–	–	–
Cn1nc(C(C)(C)C)c([N+](=O)[O-])c1C(=O)NCCO	–	–	–	–	–	–
COCCn1nnnc1C(c1cc2c(C)cc(C)cc2[nH]c1=O)N1CCCCCC1 (stereo not drawn)	–	–	–	–	–	–
Cc1occc1C(=O)Nc1cccc(-c2nc(CNC(=O)c3ccc(N4CCCCC4)cc3)c(C)o2)c1	·	·	·	–	·	·
Brc1ccc(-c2nc3ccccc3s2)s1	–	–	28µM	–	–	–
COc1cc2c(C#N)c(N3CCc4ccccc4C3)nc(N)c2c(N)n1	–	–	28.2µM	–	–	–
CCOC(=O)c1cnc(-n2nc(C)cc2C)nc1NC	–	–	32µM	–	–	–
O=C(COC(=O)C1=NN(c2ccccc2)C(=O)CC1)NCc1ccccc1Cl	–	·	28.2µM	–	·	·
COCCCNC(=O)CSc1nc(-c2ccccc2)[nH]c1-c1ccc(C)cc1	·	–	25µM	–	·	·
Cc1cccc(-c2noc(-c3cccnc3NCc3ccc(Cl)cc3)n2)c1	·	–	–	–	·	·
O=C(NN=C1C2CC3CC(C2)CC1C3)c1cc(Cl)ccc1O	–	–	28µM	–	–	–
COc1ccc(N=c2oc3cc(O)ccc3cc2C(=O)NCC2CCCO2)c(OC)c1 (stereo not drawn)	–	–	25.1µM	–	–	–
NC(=O)CSc1nnc2ccc(-c3ccc(Cl)cc3)nn12	–	–	·	–	–	–
Cc1cccc(C)c1Nc1c(-c2ccsc2)nc2cccc(C)n12	·	–	35.5µM	–	·	·
CN(C)c1ccc(Cn2ccc3ccccc32)cc1	·	·	–	–	·	·
Clc1cccc(-c2cc3nc4c(c(N5CCN(c6cnccn6)CC5)n3n2)CCCC4)c1	–	–	10µM	–	–	–
C1NNCC12CNNC2	·	·	–	·	·	·
CNc1ccc(-c2nc3ccccc3s2)cc1	·	–	·	–	–	?
CN1CCN(S(=O)(=O)c2ccc(NC(=O)c3cccs3)cc2)CC1	–	–	–	–	–	–
CN(C)c1ccc(C2=Cc3ccccc3C2)cc1	·	·	–	–	·	·
